# IMPase Li inh = cell-permeable IMPase inhibitors with lithium potentiation | CHO-M1 cells, IP1 TR-FRET (IP-One), carbachol + lithium | Potency, µM (doses to about 59.4 µM), actives largely listed as inhibitors | 210,000 tested, 0.35% active | AID 1457;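 also: IP1 builds up when IMPase is blocked and the TR-FRET signal falls; nearly all actives have a fitted effect of over 50% in size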
#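 CHO cells stably expressing M1 receptor (2000/well) were cultured 16–30 h, then exposed to compounds with a small lithium addition for 30 min at 37C. IP1 was measured by TR-FRET competition; AC50 from Hill fits.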
# ALDH1A1 block = blocks purified human ALDH1A1 activity; AID 1030; Potency, µM (highest dose often 75.3 µM), usual class: inhibitors; Purified ALDH1A1, NADH fluorescence, propionaldehyde substrate; P00352; 220,000 tested, 7.3% active; active = well fitted inhibition curve with a large enough effect, not every such curve was filed as active; inconclusive = small, poorly fitted or top-dose-only effect, or another doubt; inactive = no such curve, though single readings can be large or run the other way
# Target sequence (P00352 whole entry, looked up): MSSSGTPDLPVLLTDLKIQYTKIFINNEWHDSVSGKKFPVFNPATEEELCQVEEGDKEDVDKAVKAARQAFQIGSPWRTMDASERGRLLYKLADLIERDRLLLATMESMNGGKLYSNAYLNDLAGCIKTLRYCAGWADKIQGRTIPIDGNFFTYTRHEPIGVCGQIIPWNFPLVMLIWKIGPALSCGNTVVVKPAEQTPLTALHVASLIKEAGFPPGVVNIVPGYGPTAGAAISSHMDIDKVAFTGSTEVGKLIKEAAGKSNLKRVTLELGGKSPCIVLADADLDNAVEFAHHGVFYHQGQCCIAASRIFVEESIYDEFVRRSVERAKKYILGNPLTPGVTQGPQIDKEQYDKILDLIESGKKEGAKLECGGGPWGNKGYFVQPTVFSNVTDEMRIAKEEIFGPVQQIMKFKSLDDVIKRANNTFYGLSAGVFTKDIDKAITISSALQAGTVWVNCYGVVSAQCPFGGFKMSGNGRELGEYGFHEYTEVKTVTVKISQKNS
# IMPase cell inh = cell-permeable inhibitors of inositol monophosphatase (IMPase) | P97697 | CHO-M1 cells, IP1 accumulation, HTRF TR-FRET ratio | inhibition (IP1 accumulation), % at 46.1 µM | 120,000 tested, under 10 active | AID 901; active = well fitted curve in the direction sought with a large enough effect in the signal ratio, not every such curve was filed as active; inconclusive = small, poorly fitted or top-dose-only effect, or a change in a side signal; inactive = no such curve, though single readings can be large or run the other way; the % refers to the signal ratio;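 also: cells stimulated with carbachol in lithium chloride buffer; higher means more IMPase inhibition seen as more IP1 and lower FRET ratio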
#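 CHO-M1, 2000 cells/well, cultured 16–30 h; cpd up to 46 uM; carbachol (50 uM solution, stimulation buffer w/ 50 mM LiCl, pH 7.4), 30 min 37C; IP-One TR-FRET, 10 min RT; Ex 320/Em 665, 620; Hill-fit AC50.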
# NPSR antagonist = blocks cAMP signaling of the human neuropeptide S receptor; 220,000 tested, 1% active; CHO-NPSR cells, cAMP TR-FRET, antagonist mode; Potency, µM (titrated, usually from 38.3 µM), usual class: inhibitors; Q6W5P4; also: nearly all actives have a fitted effect of over 50% in size
# HPGD inh = HPGD (human) dehydrogenase inhibition | 150,000 tested, 4.3% active | AID 894 | purified HPGD, NADH fluorescence kinetic, PGE2 substrate | Potency, µM, usual class: inhibitors; active = well fitted inhibition curve with a large enough effect, not every such curve was filed as active; inconclusive = small, poorly fitted or top-dose-only effect, or another doubt; inactive = no such curve, though single readings can be large or run the other way
# Target sequence (P15428 whole entry, looked up): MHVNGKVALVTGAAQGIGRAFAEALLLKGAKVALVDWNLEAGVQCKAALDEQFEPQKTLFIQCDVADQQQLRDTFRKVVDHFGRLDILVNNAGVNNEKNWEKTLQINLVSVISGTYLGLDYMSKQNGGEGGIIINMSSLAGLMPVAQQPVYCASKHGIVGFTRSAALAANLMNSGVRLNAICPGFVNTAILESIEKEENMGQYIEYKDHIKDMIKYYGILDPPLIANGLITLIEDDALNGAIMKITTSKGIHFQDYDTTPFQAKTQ
#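 NADH formation kinetics: reaction with 30 uM PGE2 and 1 mM NAD+ (final), 20 nM enzyme, Tris-HCl pH 8 with Tween 20, after 15 min compound preincubation at room temperature. Fluorescence change, last versus first of five reads.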
# 12-hLO inh = blocks human 12-lipoxygenase activity | P18054 | purified 12-hLO, xylenol orange hydroperoxide absorbance | Potency, µM (highest dose often 57.1 µM), usual class: inhibitors | 150,000 tested, 0.12% active | AID 1452; also: nearly all actives have a fitted effect of over 55% in size
#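 Purified human 12hLO (150 nM), preincubated 15 min with compound, then 40 uM arachidonic acid for 30 min, room temperature, Hepes pH 7.0 with 0.01% Triton X-100. Hydroperoxide detected by ferrous iron/xylenol orange; 573/405 nm absorbance ratio gives reaction progress.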
# A number is an active result; i = inactive; ? = inconclusive; nt = no result shown; [ ] = another dose, or the depositor's remark. Shown are actives, neighbours in structure and some others; about 8.9% of the full set was active somewhere. Unless noted, calls follow the shape of the dose curve; as a rule, active = well fitted curve in the direction sought with a large enough effect; inconclusive = small, poorly fitted or top-dose-only effect, or another doubt; inactive = no such curve, though single readings can be large; an effect the other way counts as inactive or inconclusive.
SMILES,IMPase Li inh,ALDH1A1 block,IMPase cell inh,NPSR antagonist,HPGD inh,12-hLO inh
O=[N+]([O-])c1ccc(Sc2cccc[n+]2[O-])c2nonc12,nt,2.2µM,nt,?,nt,nt
CCCCCn1c(NC(=O)c2ccco2)c(S(=O)(=O)c2ccc(C)cc2)c2nc3ccccc3nc21,11µM,?,?,13µM,?,?
COc1cccc(/C=C(/C#N)c2ccc(Cl)cc2)c1OCc1cccc(C(=O)O)c1,nt,i,nt,?,nt,nt
CCCCCC1=C2CNC(C)(C(=O)OC)C=C2C(C)C1=O (stereo unspecified),i,i,nt,nt,i,i
C=CCN1C(c2ccccc2)=CS/C1=C(/C#N)c1nnc(N2CCOCC2)n1-c1ccccc1,i,5.6µM,nt,i,i,i
COc1ccc2cc(C(c3nnnn3Cc3ccc(F)cc3)N3CCCCCC3)c(=O)[nH]c2c1 (stereo unspecified),i,?,i,i,?,i
CN1CCN(c2ncnc3ccc(-c4cccc(C#N)c4)cc23)CC1,i,10µM,nt,nt,nt,nt
CN(C(=S)NC(=O)CCCOc1ccc(Cl)cc1Cl)c1ccccc1,i,17.8µM,i,i,11.2µM,i
O=c1oc2ccccc2c(N2CCCCC2)c1CN1CCCC1,i,i,i,i,i,i
Cc1nc([N+](=O)[O-])c(Br)n1CC(=O)c1ccc(Br)cc1,i,i,i,i,i,i
O=C1ON=C(c2ccccc2)/C1=C/c1ccco1,i,?,nt,?,nt,nt
CC(C)CNc1nc(N)[nH]c(=O)c1NC=O,i,i[13.5 µM],nt,nt,i,i[11.4 µM]
CC(C)=CCC/C(C)=C/COc1ccc2ccc(=O)oc2c1,i,?,nt,i,?,i[0.00818 µM]
N#CCCN(Cc1cccnc1)C(=S)NCc1ccco1,i,18µM,nt,i,nt,nt
COc1cc(/C=C2\C(=O)ON=C2c2ccccc2)cc(OC)c1OC,i,?,i,i,14µM,i
C=CCN(CC=C)C(=S)NC(=O)Cc1cccc2ccccc12,i,19µM,nt,?,nt,nt
C=CCn1c(SCC(=O)N2CCCCC2)nc(O)cc1=O,i,i,i,i,0.316µM,i
CC1CCC(C(C)C)C(OC(=O)CSc2nccc(=O)[nH]2)C1 (stereo unspecified),i,25µM,i,i,i,i
O=C(NCc1ccccc1)c1cccc(OCC(=O)N2CCN(C(=O)c3ccco3)CC2)c1,i,16µM,i,i,i,i
O=C(O)CSSCC(=O)O,i,i[13.5 µM],nt,nt,i,i[11.4 µM]
CCOc1ccc(NS(=O)(=O)c2ccc(SC)cc2)cc1,i,11.2µM,i[0.369 µM],i,i,i
Cc1cccc(N=Cc2cc(Br)cc(Cl)c2O)c1,i,i,nt,i,nt,nt
O=[N+]([O-])c1ccc(O)c(NC(=S)Nc2ccccc2)c1,i,22µM,i,i,?,i
O=C(CN1CCCC1)Nc1ccc(Br)cc1,i,?,nt,i,nt,nt
C/C(=N\Nc1ccc(F)cc1F)c1ccc(Br)s1,i,13µM,nt,i,nt,nt
SMILES,IMPase Li inh,ALDH1A1 block,IMPase cell inh,NPSR antagonist,HPGD inh,12-hLO inh
O=C(NNc1ccc([N+](=O)[O-])cc1)C1C2CCCCC21 (stereo unspecified),i,25.1µM,nt,i,i,i
Clc1nc(Cl)nc(N(c2ccccc2)c2ccccc2)n1,i,?,nt,i,i,i
CC(=O)c1cc(F)ccc1OCC(=O)N1CCN(c2ccc(F)cc2)CC1,i,25.1µM,nt,i,nt,nt
CC(C(=O)NC(C)(C)C)N1C(=O)c2cccc3cccc(c23)C1=O (stereo unspecified),i,?,nt,i,nt,nt
Cc1ccc(S(=O)(=O)NCCc2ccncc2)cc1,i,?,i,i,i,i
COC(=O)c1cc(Cl)c(NC(=O)c2cc(OC)c(OC)c(OC)c2)cc1OC,i,i,i,i,?,i
Cc1ccccc1OCc1nnc(SCC(=O)Nc2ccc3nc(SCC(=O)NC(C)(C)C)sc3c2)n1C,i,?,i,i,i,i
Cc1noc(C)c1COc1ccc(C(=O)NCC2CCCO2)cc1 (stereo unspecified),i,i,i,i,?,i
COc1ccc(-c2cc(C(F)(F)F)n3nc(C(=O)N4CCCCC4)cc3n2)cc1,i,?,i,i,?,i
Cc1ccc(OCC(=O)N/N=C\c2ccc(-c3cccc(C(=O)O)c3)o2)c(C)c1,i,?,i,i,?,i
Cc1nc(N2CCOCC2)nc(N2CCCC2)c1[N+](=O)[O-],i,?,nt,i,i,i
CCCCN(CCCNC(=O)c1c(C)cc(=O)oc1C)c1ccccc1,i,22µM,i,i,i,i
COc1ccc(C(=O)OCC(=O)Nc2cc(S(=O)(=O)N3CCOCC3)ccc2N2CCCC2)cc1,i,i,nt,i,nt,nt
CCCCN(C)Cc1c(C(=O)N2CCc3ccccc3C2)nc2ccc(Cl)cn12,i,?,nt,i,nt,nt
CCN(Cc1ccccc1)C(=O)/C=C/c1ccccc1[N+](=O)[O-],i,?,nt,i,nt,nt
Cc1ccc(N2C(=O)C3C4C=CC(CNC(=S)Nc5cccc(Cl)c5)(O4)C3C2=O)cc1 (stereo unspecified),i,1.58µM,nt,i,i,i
CCOC(=O)c1c(C)oc2c1c(C(c1ccncc1)N1CCOCC1)c(O)c1ccccc12 (stereo unspecified),i,13µM,i,i,i,?
O=C(NC1CCN(Cc2ccccc2)CC1)c1ccc(N2CC3CC(C2)c2cccc(=O)n2C3)c([N+](=O)[O-])c1 (stereo unspecified),i,i,nt,i,nt,nt
Cc1ccc(-n2nnc3c(SCC(=O)NCC4CCCO4)ncnc32)cc1 (stereo unspecified),i,i,i,i,1.26µM,i
CCOC(=O)C1=C(CC)Nc2ccccc2N=C1NC(=O)c1ccc(S(=O)(=O)N2CCCC2)cc1,i,14µM,nt,i,nt,nt
O=S(=O)(NCC(c1cccnc1)N1CCOCC1)c1ccc(Cl)cc1 (stereo unspecified),i,28.2µM,nt,i,nt,nt
COC(=O)c1c(NC(=O)CSc2nnnn2-c2ccccc2)sc2c1CCC(C(C)(C)C)C2 (stereo unspecified),i,13µM,i,i,i,i
O=C(N/N=C/c1cccnc1)c1cc(-c2cccs2)nc2ccccc12,i,?,nt,i,?,i
CS(=O)Cc1cc(Sc2ccccc2)nc(-c2ccncc2)n1 (stereo unspecified),i,8.9µM,nt,i,nt,nt
CC(=O)Cc1nsc(Nc2ccc3c(c2)OCCO3)n1,i,3.16µM,i,i,20µM,i
SMILES,IMPase Li inh,ALDH1A1 block,IMPase cell inh,NPSR antagonist,HPGD inh,12-hLO inh
c1ccc(CNc2ncnc3c2ncn3C2CCCCO2)cc1 (stereo unspecified),i,i,i,i,i,i
Cc1ccccc1NC(=O)CSc1nnc(-c2ccco2)c(-c2ccco2)n1,i,1.3µM,i,i,8.9µM,?
COc1ccc(C(CC(=O)NCc2ccccc2)Sc2n[nH]c(-c3ccccc3)n2)cc1 (stereo unspecified),i,i,i,i,7.9µM,i
CCOC(=O)C1=C(C)OC(N)=C(C#N)C1c1ccsc1 (stereo unspecified),i,?,i,i[7.67 µM],i,i
Cc1cc(-c2nc(C)c(C(=O)NNS(=O)(=O)c3ccc(Cl)cc3Cl)s2)no1,nt,?,nt,i,nt,nt
CN1CCC(=NNC(=O)c2cn(-c3ccccc3)nc2-c2ccccc2)CC1,i,1.3µM,nt,i,i,i

# Bioassay records: PubChem, National Center for Advancing Translational Sciences (NCATS)
